# From PubChem BioAssay (Tox21)
# Values joined by “and” are separate entries in the source; they are usually repeats but may differ in a detail not shown here. Equal entries are not always repeated. Inconclusive results are not listed. Where a call stands in place of a potency, no number is given. Values without a mark were called inactive. Active and inactive are the calls of the source. Calls come from the whole dose curve.
# Assay: qHTS assay to identify small molecule agonists of H2AX - cell viability counter screen (AID 1224847); note: nearly all actives have a fitted effect of over 30% in size; for activity change, negative = cytotoxicity: top concentration of the series differs between compounds
# Conditions: CHO-K1 viability, CellTiter-Glo luminescence, 3 h; series mostly up to 154 µM
# Excerpt: National Center for Advancing Translational Sciences [NCATS]
# NIH Chemical Genomics Center [NCGC]
# U.S. Environmental Protection Agency [EPA]
# National Institutes of Environmental Health Sciences [NIEHS]
# National Toxicology Program [NTP]
# U.S. Food and Drug Administration [FDA]
# HTRF phospho-H2AX (Ser139) assay (Cisbio Bioassays, US) enables the quantitative detection of the histone variant H2AX when phosphorylated on serine 139. When double-stranded DNA breaks, either by ionizing radiation or endogenous physiological processes, H2AX becomes phosphorylated at Ser139. This phospho-Ser139 serves as a sensitive biomarker for the detection of such breaks, localizing the site of DNA repair. So, HTRF phospho-H2AX Ser139 is a pertinent assay to study genome stability, the cell cycle, DNA repair, and it serves as a biomarker for cancer, and to understand aging. Wild type CHO-K1 cells were used to identify the inducers of Phospho-H2AX Ser 139 from the Tox21 compound collections. Also cytotoxicity of the Tox21 10K compound library against the CHO-K1 cell line was tested by measuring the cell viability using CellTiter-Glo assay (Promega, Madison, WI).
# Tox21 Assay Protocol Summary:
# The CHO-K1 cells suspended in culture medium containing 10% FBS were dispensed at 1000 cells/ 3 ul/well in 1536-well white wall/solid bottom plates (Greiner Bio-One North America, NC) using a Multidrop Combi (Thermo Fisher Scientific Inc., Waltham, MA). After the assay plates were incubated at 37C overnight, 23 nl of compounds at 15 concentrations (from 5-48 columns) or positive control (from 1 to 4 columns) were transferred to the assay plates using a Pintool station (Wako, San Diego, CA) into each well resulting in a final DMSO concentration of 0.76%. After 3hr incubation at 37C, 3 uL/well CellTiter-Glo luminescent cell viability reagent (Promega Corporation, Madison, WI) was added using a Flying Reagent Dispenser (FRD) (Aurora Discovery, CA). After incubation at room temperature for 30 min, the luminescence intensity was read using a ViewLux plate reader (PerkinElmer, Waltham, MA).
# Potency is the fitted concentration of half-maximal effect.
Compound,Potency,"activity change, negative = cytotoxicity"
COc1cc(N)c(Cl)cc1C(=O)NC1CN2CCC1CC2 (stereo not given),inactive,–
C[CH2][Hg][N]1C(=O)C2C(C1=O)C1(Cl)C(Cl)=C(Cl)C2(Cl)C1(Cl)Cl (stereo not given),13.5 µM (active),–
Cc1cccc(OP(=O)(Oc2cccc(C)c2)Oc2cccc(C)c2)c1,inactive,–
N#CCCO,inactive,–
CS(=O)(=O)c1ccc(C(=O)C2C(=O)CCCC2=O)c([N+](=O)[O-])c1,inactive,–
Nc1ccc(Sc2ccc(N)cc2)cc1,inactive,–
Clc1ccc(Oc2ccccc2)cc1,inactive,–
CCOP(=S)(OCC)SCCS(=O)(=O)CC,inactive,–
CCCCCCCCCCCCCCCC[N+](C)(C)C,54.6 µM (active) and 101 µM (active) and 49.2 µM (active),–
CCc1nn(C)c(C(=O)NCc2ccc(C(C)(C)C)cc2)c1Cl,56.6 µM (active),–
CC(=[OH+])/C=C(/C)[O-].CC(=[OH+])/C=C(\C)[O-].CC(=[OH+])/C=C(\C)[O-].[Fe],inactive,–
COC[C@H](C)N(C(=O)CCl)c1c(C)csc1C,inactive,–
O=[N+]([O-])c1cc(Cl)ccc1Cl,inactive,–
CCCCCCCCCCCCCN1CC(C)OC(C)C1 (stereo not given),inactive,–
O=C(CCl)C(Cl)Cl,inactive,–
Oc1ccc(C2(c3ccc(O)cc3)CCCCC2)cc1,95.4 µM (active),–
COc1ccc(OC)c(C=O)c1,inactive,–
BrCC(Br)c1ccccc1 (stereo not given),inactive,–
NNC(=O)c1ccccc1,inactive,–
N#C/C=C/c1ccccc1,inactive,–

Compound,Potency,"activity change, negative = cytotoxicity"
C[C@@H]1CC[C@@]2(OC1)O[C@H]1[C@@H](O)[C@H]3[C@@H]4CC[C@H]5C[C@@H](O[C@@H]6O[C@H](CO)[C@H](O[C@@H]7O[C@H](CO)[C@@H](O)[C@H](O[C@@H]8OC[C@@H](O)[C@H](O)[C@H]8O)[C@H]7O[C@@H]7O[C@H](CO)[C@@H](O)[C@H](O[C@@H]8O[C@H](CO)[C@@H](O)[C@H](O)[C@H]8O)[C@H]7O)[C@H](O)[C@H]6O)[C@H](O)C[C@]5(C)[C@H]4CC[C@]3(C)[C@H]1[C@@H]2C,10.7 µM (active),–
C=CCOC(N)=O,inactive,–
ClCCN1CCOCC1,inactive,–
NC(=O)c1ccc(N)nc1,inactive,–
O=C1NCN(c2ccccc2)C12CCN(CC1COc3ccccc3O1)CC2 (stereo not given),inactive,–
CCCCCCCCCC[N+](C)(C)CCCCCCCCCC,40.1 µM (active),–
CN(C)C1CSSSC1,inactive,–
Nc1ccc([N+](=O)[O-])cc1Cl,inactive,–
CCOP(=S)(OCC)SCS(=O)(=O)C(C)(C)C,inactive,–
Cn1[nH]nnc1=S,inactive,–
Oc1cc(Cl)c(Cl)c(Cl)c1,42.7 µM (active),–
CC(C)CCCCCOC(=O)c1ccccc1C(=O)OCCCCCC(C)C,inactive,–
Cc1ccc(CCl)cc1,inactive,–
Nc1ccccc1C(=O)Oc1ccc2ccccc2c1,80 µM (active),–
O=C(O)C1C2CCC(O2)C1C(=O)O (stereo not given),inactive,–
Brc1c(Br)c(Br)c(Oc2c(Br)c(Br)c(Br)c(Br)c2Br)c(Br)c1Br,–,2.26% [at 31.6 µM]
Nc1ccccc1C(=O)OC/C=C/c1ccccc1,101 µM (active),–
COc1cccc2c1C(=O)c1c(O)c3c(c(O)c1C2=O)C[C@@](O)(C(=O)CO)CC3OC1CC(N2CCOC(OC)C2)C(O)C(C)O1 (stereo not given in full),inactive,–
CC(C)(C)C(O)/C(=C\c1ccc(Cl)cc1Cl)n1cncn1 (stereo not given),122 µM (active),–
C[C@]12CC[C@H](O)C[C@H]1CC[C@@H]1[C@@H]2C[C@@H](O)[C@]2(C)[C@@H](C3=CC(=O)OC3)CC[C@]12O,inactive,–
